Where “and” joins values, the source holds several entries; their conditions need not be identical. Equal values may be shown once. Unmarked numbers belong to inactive results. How the calls were made is not given here.

Pantothenate synthetase (Mycobacterium tuberculosis (strain ATCC 25618 / H37Rv)), sequence (P9WIL5 whole entry, looked up): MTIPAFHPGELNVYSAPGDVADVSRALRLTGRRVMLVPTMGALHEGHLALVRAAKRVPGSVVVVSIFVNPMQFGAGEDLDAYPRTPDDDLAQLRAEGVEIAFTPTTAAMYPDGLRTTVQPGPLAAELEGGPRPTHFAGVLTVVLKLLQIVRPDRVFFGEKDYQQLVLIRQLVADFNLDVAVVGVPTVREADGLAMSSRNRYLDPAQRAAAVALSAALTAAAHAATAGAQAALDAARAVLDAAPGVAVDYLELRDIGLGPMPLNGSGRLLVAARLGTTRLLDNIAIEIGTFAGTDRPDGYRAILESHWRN

This assay addresses Pantothenate synthetase (Mycobacterium tuberculosis (strain ATCC 25618 / H37Rv)) (UniProt P9WIL5). Kind of assay: Recombinant Mtb pantothenate synthetase (PanC) inhibitors, coupled enzyme, confirmatory (AID 375).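 Further: 0% = full reaction with vehicle and 100% = no enzyme background.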 As to conditions: coupled enzyme assay; at 10 µM, stronger effect = higher value.
Regarding `CCCCCn1c(CN2CCN(C(=O)OCC)CC2)nc2c1c(=O)[nH]c(=O)n2C`, the inhibition is 3%.
The result for `O=c1c2ccccc2c(/C=N/n2cnnc2)c(O)n1-c1ccccc1` reads 2%; that for `CCOC(=O)c1ccc(N2C(=O)CC(N(C)CCc3ccc(OC)c(OC)c3)C2=O)cc1` (stereo not given), 2%.
Under `CCCOc1ccc(C2C(C(=O)c3ccc(C)o3)=C(O)C(=O)N2Cc2cccnc2)cc1` (stereo not given) stands 10%.
In the case of `COC(=O)CSc1nc2nc(C)cc(C)n2n1`, the inhibition is 7%.
Under `COc1ccc(NC(=O)CSc2nnc(-c3ccccc3)n2N)cc1` stands 0%; under `COc1ccc(OC)c(C2C(C#N)=C(N)Oc3cc(C)[nH]c(=O)c32)c1` (stereo not given), 0%.
The result for `CC(C)(C)NC(=O)CSc1nnc(-c2ccccn2)n1-c1ccccc1` reads 0%.
The result for `Cc1ccc(-n2c(SCC3CCCCO3)nnc2-c2ccco2)cc1` (stereo not given) reads 6%; that for `C=CCn1c(COc2ccc(CC)cc2)nnc1SC/C(O)=C(\C#N)c1nc2ccccc2[nH]1`, 5%.
For the molecule `Cc1cc(C(C)(C)C)c(O)c(C)c1CC1=NCCN1`, the inhibition is 0%.
`Cc1cc(NC(=O)CSc2nc3c(c(=O)n2Cc2ccccc2)SC(C)C3)no1` (stereo not given): the inhibition was 0%.
The result for `COc1ccc(NS(=O)(=O)c2c(C)[nH]c(=O)[nH]c2=O)c(OC)c1` reads 0%; that for `CCOC(=O)c1ccc(N=Cc2nc(-c3ccccc3)oc2OC(C)=O)cc1`, 0%; that for `CCOC(=O)COc1ccc(C2NC(C(=O)O)CS2)cc1` (stereo not given), 0%.
Under `CCCNCC(O)COc1ccccc1C(=O)CCc1ccccc1` (stereo not given) stands 0%.
As to `COc1ccc(C(=O)N2CCSC2=S)cc1OC`, the inhibition is 0%.
The result for `COc1ccc(CC(=O)NC2CCN(CC(=O)Nc3ccc4c(c3)OCCO4)CC2)cc1OC` reads 0%; that for `O=C(OCCN(CCOC(=O)c1ccncc1)S(=O)(=O)c1cccs1)c1ccncc1`, 0%; that for `COC(=O)C1=C(N)OC2=C(C(=O)CCC2)C1c1cccs1` (stereo not given), 0%.
The result for `COCCN(CCOC)c1ncnc2c1cnn2-c1ccccc1` reads 0%; that for `COC(=O)Cc1c(C)nc2nc(-c3ccccc3)[nH]n2c1=O`, 0%; that for `O=S(=O)(Nn1cnnc1)c1ccccc1Cl`, 0%.
Under `S=c1[nH]nc(-c2cccc(Br)c2)o1` stands 10%.
For the molecule `COc1ccccc1C(=O)Nc1ccc(N2CCN(Cc3ccccc3)CC2)cc1`, the inhibition was 0%.
As for `CCn1c(SCC(=O)Nc2cccc(C)c2)nc2c(c1=O)SC(C)C2` (stereo not given), the inhibition was 1%.
Regarding `C[C@]12CCC(=O)C=C1CC[C@@H]1[C@@H]2[C@@H](O)C[C@@]2(C)[C@H]1CC[C@]2(O)C(=O)COC(=O)CCC(=O)O`, the inhibition was 0% and 2%.
As to `CCOc1ccc(OCC)c(NC(=O)CCCN2C(=O)c3cccnc3C2=O)c1`, the inhibition was 0%.
As for `O=C1CC(c2cccs2)CC2=C1C(c1ccccc1)n1ncnc1N2` (stereo not given), the inhibition was 3%.
On to `Cc1cc(C)n(-c2nc3ccccc3c(=O)n2OCCOc2ccccc2)n1`, for which the inhibition was 3%.
Turning to `CCOC(=O)CSc1cn2c(n1)CCC2`, the inhibition was 3%.
Under `COc1ccccc1CNC(=O)C1CCCN(S(=O)(=O)c2cccc3cccnc23)C1` (stereo not given) stands 1%.
On to `COC(=O)c1cccc(NC(=O)NC2CCCN2S(=O)(=O)c2ccc(Cl)cc2)c1` (stereo not given), for which the inhibition is 16%.
The result for `O=C(NC1CC2CCC1C2)C1COc2ccccc2O1` (stereo not given) reads 0%; that for `COC(=O)CCC(=O)Nc1ccc(S(=O)(=O)N2CCCCCC2)cc1`, 0%.
In the case of `COc1ccc(Br)cc1C1N2CC3(C)CN1CC(C)(C2)C3=O` (stereo not given), the inhibition was 0%.
Under `Cc1ccnc(NC(=O)CCC(=O)N(CC(=O)NC2CCCCC2)c2cccc(C)c2C)c1` stands 0%.
For `CCN(CC)CCN1C(=O)C(O)=C(C(=O)c2cccs2)C1c1ccc(C)o1` (stereo not given), the inhibition is 0%.
On to `Cn1c(SCc2ccccc2)nnc1C1CCCNC1` (stereo not given), for which the inhibition is 0%.
The result for `Cc1onc(-c2ccccc2)c1C(=O)N1CCN(C(=O)c2ccco2)CC1` reads 0%.

The term inhibition denotes the drop in the measured response relative to a control, in per cent.

The values are drawn from PubChem BioAssay.
